# NS1 function inh – influenza NS1 inhibition | Potency, µM (series often up to 46.1 µM) | 270,000 compounds, 0.4% hits; calls by dose curve; further: actives are rising curves; nearly all actives have a fitted effect of over 50% in size
#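 Compounds were scored for reversing the slow growth caused by influenza A NS1 in S. cerevisiae, measured by optical density at 600 nm. Assay medium contained 2% galactose at pH 6.0; NS1-free yeast of the same strain were the positive control.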
# Pf growth 48h – P. falciparum growth inhibition at 48 hours (one generation); 310,000 compounds, 5.9% hits; P. falciparum luciferase growth in erythrocytes, 48 h; Potency, µM (doses to about 28.7 µM), usual class: inhibitors; AID 504832
#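 Here the parasites carry a stable luciferase gene and grow inside erythrocytes in Albumax-based RPMI medium with compound for one erythrocytic cycle. Activity is scored as loss of luminescent signal.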
# Pf growth 96h – inhibits malaria parasite growth, 96 h; P. falciparum luciferase reporter growth, 96 h; Potency, µM (top dose mostly 28.7 µM), usual class: inhibitors; 320,000 compounds, 6.9% hits
#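 Compounds incubated with erythrocytes infected by luciferase-expressing P. falciparum (2% hematocrit, 0.05% parasitemia final) for 96 hours, 37 C in 5% CO2. Growth inhibition scored as decreased luciferase luminescence.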
# Shiga inhibitor – inhibitors of Shiga toxin in Vero cells | 290,000 compounds, 9.2% hits | Vero cells, Shiga toxin protein synthesis inhibition reporter | inhibition, % at 38.7 µM; in the data active means inhibition mostly above about 28%, no sharp cut-off; inactive means mostly below about 43%
# Cycloheximide cs – counter-screen hit for Shiga toxin inhibitors, cycloheximide | max response, % | 300,000 compounds, 12% hits | cell reporter, cycloheximide protein synthesis inhibition counterscreen; in the data active means max response mostly above about 13%, no sharp cut-off; inactive means mostly below about 14%; further: read at 38.3 µM for the half of the compounds with a filed dose
# Numbers stand for hits; . = inactive; ? = inconclusive; / = no result given. A selection: hits, their analogues and other compounds. The true share with any hit is near 21%. Unless noted, the call rests on the fitted dose curve; in most records, active means well fitted inhibition curve with a large enough effect; inconclusive means small, poorly fitted or top-dose-only effect, or another doubt; inactive means no such curve, though single readings can be large or run the other way.
SMILES,NS1 function inh,Pf growth 48h,Pf growth 96h,Shiga inhibitor,Cycloheximide cs
COc1cc(/C=C2\SC(=Nc3ccc(O)cc3)NC2=O)cc(OC)c1O,.,3.7µM,9.3µM,.,.
CNc1c([N+](=O)[O-])cnn1-c1ccccc1Cl,.,.,.,.,15.3
COc1ccc2nc(-c3ccc(N)cc3)[nH]c2c1,.,.,?,.,.
O=S(=O)(Nc1nc2ccccc2nc1N1CCc2ccccc2C1)c1ccc(Cl)cc1,.,.,.,25,71
COc1ccc2c(c1)c(C(=O)N/N=C/c1ccc(OC)c(OC)c1)c(C)n2C,.,.,15µM,.,.
CCOc1ccc(-c2nc(C#N)c(NCC(C)C)o2)cc1,.,?,/,.,.
COc1ccc(CNCC(O)(c2ccc(F)cc2)c2ccc(F)cc2)cc1OC,.,4.1µM,2.9µM,.,.
Nc1ccc2nc(-c3ccccn3)[nH]c2c1,.,?,?,53,29
O=C(Nc1ccc(Cl)c([N+](=O)[O-])c1)Nc1nc2ccccc2s1,.,?,10.4µM,.,.
COc1ccc(CCN2CC(C(=O)NC3CCOCC3)CCC2=O)cc1 (centres undefined),.,.,.,.,.
Cc1cccc(NC(=O)CSc2nnc(NC(=O)c3ccco3)s2)c1,/,.,.,43.0,.
CC(=O)Nc1c(C)cc(OCC(=O)O)cc1C,.,.,.,.,.
COc1ccccc1CNC(=O)CN(C)S(=O)(=O)c1ccc(Br)s1,.,.,.,56.9,20.9
Cc1cc(Cn2nc(-c3ccccc3C)cc2C(=O)O)on1,/,.,.,/,/
CCCCC1(C)NC(=O)N(CC(=O)Nc2cc(S(=O)(=O)N3CCOCC3)ccc2Cl)C1=O (centres undefined),/,.,.,/,/
CCC(C)(C)NC(=O)C(c1cccn1C)N(Cc1ccc(OC)cc1)C(=O)Cn1nnc2ccccc21 (centres undefined),.,9.28µM,?,.,.
COc1cc(C(=O)N2C[C@@H]3CCC[C@H]2C3)ccc1OC1CCN(C(C)=O)CC1,.,.,.,.,.
COc1ccccc1-n1cc([C@@H]2C[C@H]3CN(c4ccccc4)C(=O)[C@]34CCCN24)cn1,.,.,.,.,.
O=C(NNC(=O)c1cccs1)c1ccc(F)cc1,.,.,.,49.9,21.7
Nc1nc2sc3c(c2c(=O)s1)CCCC3,.,.,.,.,35.4
Cc1ccc(NC(=O)C2C3/C=C\CCCCC32)cc1 (centres undefined),.,.,?,.,12
COC(=O)c1cccc(Nc2nc(-c3ccncc3)nc3ccccc23)c1,.,1.85µM,?,.,.
O=C(Cc1ccc([N+](=O)[O-])cc1)N1N=C(C2CC2)CC1(O)C(F)(F)F (centres undefined),/,.,?,.,.
CCOc1ccc(C(=O)CSc2nnc3ccccn23)cc1,.,/,.,58,34
O=C1c2ccccc2C(=O)N1CCc1nc(-c2ccccn2)no1,.,.,/,57.8,28.1
SMILES,NS1 function inh,Pf growth 48h,Pf growth 96h,Shiga inhibitor,Cycloheximide cs
CC1(C)O[C@@H]2C[C@H]3[C@@H]4CCC5=CC(=O)C=C[C@]5(C)[C@H]4C(O)C[C@]3(C)[C@]2(C(=O)CO)O1 (some centres undefined),/,?,.,/,/
Cn1c(C(=O)NCCCN2CCCC2=O)cc2c(=O)n3ccccc3nc21,.,/,/,/,/
CCc1ccc(CN(C)C(=O)c2cccc(S(=O)(=O)Nc3ccccc3OC)c2)cc1,/,10µM,?,/,/
O=C(c1ccccc1Sc1cccc2ccccc12)N1CCOCC1,.,10.4µM,?,.,.
COc1cc2c(cc1OC)CN(C(=O)CCN1C(=O)C3CCCCC3C1=O)CC2 (centres undefined),.,.,.,.,.
O=C(O)C1C2C=CC(O2)C1C(=O)Nc1cccc(C(F)(F)F)c1 (centres undefined),.,.,10µM,.,.
COCCCNC(=O)c1cc(Sc2ccc(F)cc2)nc2ccccc12,.,.,?,.,.
CC(C)Oc1ccc(C(=O)NNC(=O)c2ccccc2C(=O)O)cc1,.,.,.,.,17
O=C(CSc1nnc2ccccn12)NNC(=O)c1ccc(Cl)cc1,.,.,.,.,.
COc1cc(OC)c(OC)cc1CNCCNC(=O)c1nonc1N,.,.,.,.,.
Clc1cc(Cl)c2nc(N3CCOCC3)sc2c1,.,.,/,51,31
CCN=C1S/C(=C\c2ccc(OC)c(OCC)c2)C(=O)N1CC,.,.,.,.,.
CN(CCc1ccccn1)Cc1ccc(Cl)cc1Cl,.,.,.,.,17
Cc1noc(C(=O)Nc2cccc(O)c2)c1Cl,.,.,.,76,43
Fc1ccccc1-c1nc(NCc2ccco2)c2ccccc2n1,.,?,.,.,.
N#Cc1c(N(CC(=O)O)CC(=O)O)sc(C(=O)O)c1CC(=O)O,/,.,.,/,/
CC(C)(C)n1nnnc1C(c1cccs1)N1CCN(Cc2ccccc2)CC1 (centres undefined),.,?,.,.,.
COc1ccccc1-c1nnc(SCC(=O)OC(C)C)o1,.,.,/,35,.
COc1ccc(OC)c(CNS(=O)(=O)c2c(C)nc3scc(C)n3c2=O)c1,.,.,.,.,.
CCCNC(=O)OCc1cccnc1Sc1ccc(C)cc1,/,.,.,97.7,31.1
S=C(NCCNC(=S)Nc1ccccc1Cl)Nc1ccccc1Cl,.,9.3µM,9.3µM,.,.
O=C(CCCCCN1C(=O)c2ccccc2C1=O)NCc1ccccn1,.,.,?,.,.
Cc1ccc(NC(=O)CCOc2ccccc2)cc1,.,.,.,61.5,54.1
COCCC(=O)N1CCc2ccc(NC(=O)c3ccc(C(F)(F)F)cc3)cc2C1,.,.,.,26,.
CCC(C)N(C(=O)Cn1nnc(-c2ccc(Cl)cc2)n1)C1CCS(=O)(=O)C1 (centres undefined),/,.,.,/,/
SMILES,NS1 function inh,Pf growth 48h,Pf growth 96h,Shiga inhibitor,Cycloheximide cs
CCCc1cc(C(=O)Nc2sc(C)c(CC)c2C#N)no1,.,.,.,.,13
NC(=O)c1ccc(NC(=O)Cc2cccs2)cc1,?,.,?,.,.
C=C1CCC[C@]2(C)C[C@H]3OC(=O)C(CNCC(OC)OC)[C@H]3CC12 (some centres undefined),.,.,.,.,.
N[C@@H]1CCN(O)C1=O,/,/,/,.,.
CCN(CC)S(=O)(=O)c1csc(C(=O)NC2CCCCC2)c1,.,.,/,.,.
NC(=S)Nc1cccc(F)c1,.,.,.,.,.
CCn1c(C)nc2cc(C(=O)N/N=C/c3ccc(N4CCOCC4)cc3)ccc21,.,?,?,.,.
O=C(CSc1nc2ccc(Cl)cc2[nH]1)c1ccc2c(c1)OCO2,.,11.7µM,13.1µM,.,.
CCCc1cc(C(=O)NNC(=S)NC2CCCCC2)cs1,.,.,.,.,21.5
Cc1cc(C(=O)CSc2nnc(N)s2)c(C)n1Cc1ccco1,/,.,.,57,39
Cc1ccc(OC(C)C(=O)Nc2ccc(C)c(S(=O)(=O)Nc3ccc(C)cc3C)c2)cc1 (centres undefined),.,.,?,.,.
CCOC(=O)/C(=C\c1ccc([N+](=O)[O-])o1)NC(=O)c1ccccc1,.,/,?,.,.
CCn1c(=O)n(CCc2ccccc2)c(=O)c2c3c(sc21)CCCC3,.,/,?,.,.

# Source: PubChem
